The entries come from a sample that favours the strongest signals as a whole.
Key:
Test in all cases: glycan array binding signal (z-score within array); higher = stronger binding
Settings in all cases: glycan notation: IUPAC condensed, linker removed
[1] = target: Fuc(a1-2)[Gal(a1-3)]Gal(b1-4)GlcNAc
Summary of the method: (§1)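 Arrays were curated from the Consortium for Functional Glycomics database, 3228 in total, and kept only where the protein sequence was available. Binding is expressed as a within-array Z-score. This score was averaged across arrays of the same protein sequence at different concentrations or buffers and across linkers, and negative values can be read as non-binding.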

[2] = target: Fuc(a1-2)[GalNAc(a1-4)]Gal(b1-4)GlcNAc
Summary of the method: as §1

Gal(b1-3)GalNAc = target: Gal(b1-3)GalNAc
Summary of the method: as §1

[3] = target: Gal(b1-3)GalNAc(b1-3)Gal(a1-4)Gal(b1-4)Glc
Summary of the method: as §1

[4] = target: Gal(b1-3)GlcNAc(b1-3)Gal(b1-4)Glc
Summary of the method: as §1

Gal(b1-4)Glc6S = target: Gal(b1-4)Glc6S
Summary of the method: as §1

[5] = target: Gal(b1-4)GlcNAc(b1-3)Gal(b1-4)Glc
Summary of the method: as §1

Gal3S(b1-4)Glc = target: Gal3S(b1-4)Glc
Summary of the method: as §1

Gal3S6S(b1-4)GlcNAc6S = target: Gal3S6S(b1-4)GlcNAc6S
Summary of the method: as §1

GalNAc(a1-3)Gal = target: GalNAc(a1-3)Gal
Summary of the method: as §1

Glc(a1-6)Glc(a1-6)Glc = target: Glc(a1-6)Glc(a1-6)Glc
Summary of the method: as §1

[6] = target: GlcNAc(b1-2)Gal(b1-3)GalNAc
Summary of the method: as §1

[7] = target: Man(a1-2)Man(a1-2)Man(a1-6)[Man(a1-3)]Man
Summary of the method: as §1

[8] = target: Man(a1-2)Man(a1-3)[Man(a1-2)Man(a1-6)]Man(a1-6)[Man(a1-2)Man(a1-2)Man(a1-3)]Man(b1-4)GlcNAc(b1-4)GlcNAc
Summary of the method: as §1

Man(a1-3)[Man(a1-6)]Man = target: Man(a1-3)[Man(a1-6)]Man
Summary of the method: as §1

[9] = target: Neu5Ac(a2-3)Gal(b1-3)GlcNAc
Summary of the method: as §1

Neu5Ac(a2-3)Gal(b1-4)Glc = target: Neu5Ac(a2-3)Gal(b1-4)Glc
Summary of the method: as §1

[10] = target: Neu5Ac(a2-3)Gal(b1-4)GlcNAc6S
Summary of the method: as §1

[11] = target: Neu5Ac(a2-6)Gal(b1-4)GlcNAc(b1-3)Gal(b1-4)GlcNAc
Summary of the method: as §1

Neu5Ac(a2-6)GalNAc = target: Neu5Ac(a2-6)GalNAc
Summary of the method: as §1

B1: DCAL1 (Homo sapiens), Q8IZS7 (protein)
chain: MVSNFFHVIQVFEKSATLISKTEHIGFVIYSWRKSTTHLGSRRKFAISIYLSEVSLQKYDCPFSGTSFVVFSLFLICAMAGDVVYADIKTVRTSPLELAFPLQRSVSFNFSTVHKSCPAKDWKVHKGKCYWIAETKKSWNKSQNDCAINNSYLMVIQDITAMVRFNI
glycan array binding signal (z-score) [1]: -0.172 | glycan array binding signal (z-score) [2]: -0.139 | glycan array binding signal (z-score) (Gal(b1-3)GalNAc): -0.214 | glycan array binding signal (z-score) [3]: -0.25 | glycan array binding signal (z-score) [4]: -0.181 | glycan array binding signal (z-score) (Gal(b1-4)Glc6S): -0.212 | glycan array binding signal (z-score) [5]: 1.75 | glycan array binding signal (z-score) (Gal3S(b1-4)Glc): -0.249 | glycan array binding signal (z-score) (Gal3S6S(b1-4)GlcNAc6S): 1.34 | glycan array binding signal (z-score) (GalNAc(a1-3)Gal): -0.202 | glycan array binding signal (z-score) (Glc(a1-6)Glc(a1-6)Glc): -0.234 | glycan array binding signal (z-score) [6]: -0.121 | glycan array binding signal (z-score) [7]: -0.251 | glycan array binding signal (z-score) [8]: 5.03 | glycan array binding signal (z-score) (Man(a1-3)[Man(a1-6)]Man): -0.223 | glycan array binding signal (z-score) [9]: -0.253 | glycan array binding signal (z-score) (Neu5Ac(a2-3)Gal(b1-4)Glc): -0.211 | glycan array binding signal (z-score) [10]: -0.184 | glycan array binding signal (z-score) [11]: -0.203 | glycan array binding signal (z-score) (Neu5Ac(a2-6)GalNAc): 0.533

Source: the supplement of paper PMC8728848
